# Test results as given in PubChem BioAssay (NCATS).
# Where “and” joins values, the source holds several entries; their conditions need not be identical. Identical values can stand only once. A number with no mark means an inactive call. Inconclusive results are not listed. Calls of active or inactive are those of the source. Unless noted, calls follow the shape of the dose curve; as a rule, active = well fitted curve in the direction sought with a large enough effect; inconclusive = small, poorly fitted or top-dose-only effect, or another doubt; inactive = no such curve, though single readings can be large; an effect the other way counts as inactive or inconclusive.
# Legend:
# [1] = AP1 Signaling Pathway (AID 357; active = well fitted curve in either direction with a large enough effect, not every such curve was filed as active;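 also: ME-180 reporter cells stimulated with EGF at its EC50 level; % is scaled to controls: 0 for no effect and ±100 for the full control effect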); conditions: ME-180 AP-1-bla reporter, EGF-induced, beta-lactamase ratio, 5 h; at 38 µM (top of the series)
# Procedure, shortened: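 Cells are seeded overnight, exposed to compound titrations and an EC50 level of EGF for 5 hours at 37 °C, then loaded with CCF4 dye for 2.5 hours. Beta-lactamase activity under the AP-1 element is read as a blue/green ratio.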
# [2] = molecular target: Cytochrome P450 1A2 (Homo sapiens) (UniProt P05177); test: p450-cyp1a2 (AID 410; calls by dose curve; also: potency is read from the fitted curve at half-maximal effect;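 as to activity change, negative = inhibition: -100% = full effect of reference inhibitor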); conditions: recombinant CYP1A2, luciferin-ME demethylation, luminescence; series mostly up to 57 µM
# Procedure, shortened: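 Luminescent readout of luciferin formed from Luciferin-ME by human CYP1A2; data normalized against complete inhibition by 57 uM furafylline. Enzyme 20nM, substrate 100uM at Km, 100mM KPO4 buffer, 60 min reaction at room temperature.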
# [3] = NFAT Signaling Pathway (AID 444; active = well fitted curve in either direction with a large enough effect, not every such curve was filed as active;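 also: carbachol stimulus at about its EC50 of 1 µM final; % is scaled to controls: 0 for no effect and ±100 for the full control effect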); conditions: Jurkat NFAT-bla M1, carbachol, beta-lactamase ratio, 5 h; at 38 µM (top of the series)
# Procedure, shortened: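 Jurkat cells carrying an NFAT-driven β-lactamase reporter and co-transfected muscarinic M1 receptor were treated with compound plus carbachol (1 uM final, an EC50 level) for 5 h at 37 °C. CCF4 loading followed for 1 h at RT; 460/530 nm ratio gave %activity.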
# [4] = Stat Signaling Pathway (AID 446; active = well fitted curve in either direction with a large enough effect, not every such curve was filed as active;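 also: ME-180 cervical cancer cells given 40 pM IL-6 alongside compound; SIE-controlled beta-lactamase reporter measured as 460/530 nm FRET emission ratio; % is scaled to controls: 0 for no effect and ±100 for the full control effect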); conditions: ME-180 (cervical carcinoma) SIE beta-lactamase reporter, IL-6 stimulated, 5 h; at 38 µM (top of the series)
# Procedure, shortened: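 IL-6/STAT signaling read in ME-180 cells via an SIE beta-lactamase reporter. Stimulus was 40 pM IL-6 (its AC50) for 5 hrs, so both activation and inhibition register.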
# [5] = molecular target: Glucocorticoid receptor (Homo sapiens) (UniProt P04150); test: GR-GFP Redistribution (AID 450;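 active = compounds whose dose series gives a full or clear partial fitted curve of increased nuclear translocation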; also: potency is read from the fitted curve at half-maximal effect); conditions: U2OS GR-GFP nuclear translocation, laser cytometry, 2 h
# [6] = molecular target: Mitogen-activated protein kinase 10 (Mus musculus) (UniProt Q61831); test: JNK3 AlphaScreen Assay (AID 530; active = well fitted curve in either direction with a large enough effect, not every such curve was filed as active;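 also: kinase came from lysate of stimulated human HepG2 cells; signal reports phosphorylation of biotinylated GST-cJun 1-79 at Ser73 with 10 µM ATP; % is scaled to controls: 0 for no effect and ±100 for the full control effect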); conditions: JNK3 lysate, c-Jun phosphorylation; series mostly up to 57.1 µM
# Procedure, shortened: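 Inhibitors reduce antibody binding to phosphorylated biotin-cJun, lowering AlphaScreen luminescence. Lysates from HepG2 cells pre-activated by IL-1beta plus TNF-alpha supplied JNK3; compounds were titrated.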
# [7] = molecular target: 3',5'-cyclic-AMP phosphodiesterase 4B (Homo sapiens) (UniProt Q07343); test: qHTS Assay for Inhibitors of PDE-IV (AID 607; active = well fitted activation curve with a large enough effect in the main read-out, with a control signal flat, not every such curve was filed as active; also: % of control where 0% means no effect); conditions: HEK293 ACTOne CNG channel cells, membrane potential fluorescence; series mostly up to 22.9 µM
# Procedure, shortened: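 Live HEK293 cells with a modified cyclic nucleotide-gated (CNG) channel report intracellular cAMP via membrane-potential dye fluorescence (ex 535/em 590 nm). Endogenous PDE-IV was targeted. Compounds were tested at up to 22.9 uM final; RO 20-1724 100 uM served as control.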
# [8] = Cell Viability - BJ (AID 421; calls by dose curve;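 also: potency is read from the fitted curve at half-maximal effect; cells exposed to compound for 40 hours at 37 °C before readout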); conditions: BJ fibroblast viability, qHTS
# Procedure, shortened: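 Quantitative HTS: ATP depletion in BJ cells after 40 hr compound exposure in complete culture medium, detected with CellTiter-Glo; AC50 from standard Hill fits.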
# [9] = Cell Viability - Jurkat (AID 426;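 active = dose-dependent loss of cell ATP signal giving a full or clear fitted curve, ranked by lower potency value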; also: potency is read from the fitted curve at half-maximal effect); conditions: qHTS
# Procedure, shortened: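 qHTS, 1536-well; Jurkat E6-1, 5000 cells/well, complete medium; cpd 40 hr, 37 °C; CellTiter-Glo 20 min RT; luminescence. AC50 by Hill fit.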
# [10] = Cell Viability - Hek293 (AID 427;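 active = compounds whose dose-response curve shows a full or clear partial loss of cell viability, called from curve shape rather than a numeric limit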;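 also: potency is read from the fitted curve at half-maximal effect; cells exposed to compound for 40 hours at 37 °C before reading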); conditions: qHTS
# Procedure, shortened: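 AC50 values derive from Hill-modelled concentration-response of ATP-based luminescence, normalized between DMSO-only and 100 uM tamoxifen controls. Cells were exposed in complete culture medium for 40 hr at 37 °C before detection.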
# [11] = Cell Viability - MRC5 (AID 434; calls by dose curve;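 also: potency is read from the fitted curve at half-maximal effect; potency reflects cytotoxicity seen as loss of intracellular ATP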); conditions: MRC5 lung fibroblast viability, qHTS
# Procedure, shortened: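 MRC5 normal human lung fibroblasts (1500/well) were treated with compounds for 40 hr at 37 °C in complete medium, and viable cells were measured as intracellular ATP by CellTiter-Glo luminescence. AC50 came from Hill fits, normalized to DMSO and 100 uM tamoxifen.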
# [12] = Cell Viability - SK-N-SH (AID 435; calls by dose curve;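 also: potency is read from the fitted curve at half-maximal effect; compound exposure lasted 40 h at 37 °C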); conditions: SK-N-SH neuroblastoma cell viability qHTS
# Procedure, shortened: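 SK-N-SH human neuroblastoma cells (1500/well) were exposed to compounds in complete medium for 40 h at 37 °C, and intracellular ATP was then measured by CellTiter-Glo luminescence. AC50 was taken from Hill fits, normalized to DMSO and 100 uM tamoxifen.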
# [13] = Cell Viability - N2a (AID 540); conditions: N2a mouse neuroblastoma cell viability; activity change, negative = cytotoxicity: at 92.2 µM (top of the series);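 also: plate controls were DMSO alone for no effect and tamoxifen control for full effect; nearly all actives have a fitted effect of over 45% in size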
# Procedure, shortened: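 Luminescent ATP signal (CellTiter-Glo, 20 min at room temperature) served as the viability read-out after N2a cells were treated with compounds for 40 hours at 37 °C. Concentration-response data were fitted to the Hill equation for AC50.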
# [14] = Cell Viability - NIH 3T3 (AID 541); conditions: NIH 3T3 cell viability, qHTS; series mostly up to 92.2 µM; also: nearly all actives have a fitted effect of over 25% in size; also: potency is read from the fitted curve at half-maximal effect;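 as to activity change, negative = cytotoxicity: plate controls were DMSO alone for no effect and tamoxifen positive control for full effect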
# Procedure, shortened: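 Luminescent ATP signal (CellTiter-Glo) served as the viability read-out after NIH 3T3 cells were exposed to compounds over a concentration range for 40 hr at 37 °C. Hill-equation modelling of concentration-response data gave AC50.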
# [15] = Cell Viability - H-4-II-E (AID 543); conditions: H-4-II-E rat hepatoma viability; series mostly up to 92.2 µM; also: % is scaled to controls: 0 for no effect and ±100 for the full control effect; nearly all actives have a fitted effect of over 35% in size
# Procedure, shortened: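 Luminescent ATP signal (CellTiter-Glo) served as the viability read-out, with cytotoxicity seen as a concentration-dependent ATP drop. Cells were treated for 40 hours in complete medium. AC50 values derive from Hill-equation modelling.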
# [16] = Cell Viability - SH-SY5Y (AID 544); conditions: SH-SY5Y neuroblastoma cell viability; series mostly up to 92.2 µM; also: nearly all actives have a fitted effect of over 55% in size
# Procedure, shortened: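 Luminescent ATP read-out (CellTiter-Glo) measures loss of viable SH-SY5Y neuroblastoma cells after 40 hr compound exposure at 37 °C. AC50 values derive from standard Hill modelling of qHTS concentration-response data.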
# [17] = Cell Viability - Mesenchymal (AID 546); conditions: mesenchymal cells viability, qHTS; series mostly up to 91.7 µM;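 also: cells exposed to compound for 40 hours before reading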
# Procedure, shortened: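 Normal human renal glomerulus-derived kidney mesenchymal cells, 1000 per well in complete medium, were treated with compounds for 40 hr at 37 °C. Viability was read as intracellular ATP by CellTiter-Glo luminescence; AC50 values came from Hill-equation fits of qHTS concentration-response data.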
# [18] = Cellular Toxicity (caspase-3) HepG2 (AID 654); conditions: HepG2 caspase-3 activation, luminescence, 0% = DMSO only, 100% = tamoxifen; series mostly up to 92.2 µM;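 also: cells exposed to compound for 16 hours before reading; 0% = DMSO alone and 100% = caspase signal from 100 µM tamoxifen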
# Procedure, shortened: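 Cells plated 5 hr at 37 °C, compound added, incubated 16 hr at 37 °C. Caspase-Glo 3/7 reagent followed, 20 min at room temperature, then luminescence read. Activation scored as signal increase; AC50 from Hill fit.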
# [19] = Cellular Toxicity (caspase-3) Jurkat (AID 655); conditions: Jurkat caspase-3 activation, luminescence, DMSO = 0%, tamoxifen = 100%; series mostly up to 92.2 µM;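 also: cells exposed to compound for 16 h at 37 °C before reading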
# Procedure, shortened: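 Jurkat cells (5000/well) in complete medium were treated with compounds for 16 hr at 37 °C, then Caspase-Glo 3/7 luminescence was read after 20 min at room temperature. Data normalized to DMSO (basal) and 100 uM tamoxifen (100%); AC50 from Hill fit.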
# [20] = Cellular Toxicity (caspase-3) HUV-EC-C (AID 656); conditions: HUV-EC-C cells, caspase-3 activation (apoptosis), vehicle = 0, 100 µM tamoxifen = 100%; series mostly up to 92.2 µM
# Procedure, shortened: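 HUV-EC-C endothelial cells, 1000/well, were pre-incubated 5 hr at 37°C, then exposed to compounds for 16 hr at 37°C. Caspase-Glo 3/7 luminescence was read after 20 min at room temperature. AC50 came from Hill fits, normalized to DMSO and 100 uM tamoxifen.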
# Sequence of 3',5'-cyclic-AMP phosphodiesterase 4B (Homo sapiens) (Q07343 whole entry, looked up): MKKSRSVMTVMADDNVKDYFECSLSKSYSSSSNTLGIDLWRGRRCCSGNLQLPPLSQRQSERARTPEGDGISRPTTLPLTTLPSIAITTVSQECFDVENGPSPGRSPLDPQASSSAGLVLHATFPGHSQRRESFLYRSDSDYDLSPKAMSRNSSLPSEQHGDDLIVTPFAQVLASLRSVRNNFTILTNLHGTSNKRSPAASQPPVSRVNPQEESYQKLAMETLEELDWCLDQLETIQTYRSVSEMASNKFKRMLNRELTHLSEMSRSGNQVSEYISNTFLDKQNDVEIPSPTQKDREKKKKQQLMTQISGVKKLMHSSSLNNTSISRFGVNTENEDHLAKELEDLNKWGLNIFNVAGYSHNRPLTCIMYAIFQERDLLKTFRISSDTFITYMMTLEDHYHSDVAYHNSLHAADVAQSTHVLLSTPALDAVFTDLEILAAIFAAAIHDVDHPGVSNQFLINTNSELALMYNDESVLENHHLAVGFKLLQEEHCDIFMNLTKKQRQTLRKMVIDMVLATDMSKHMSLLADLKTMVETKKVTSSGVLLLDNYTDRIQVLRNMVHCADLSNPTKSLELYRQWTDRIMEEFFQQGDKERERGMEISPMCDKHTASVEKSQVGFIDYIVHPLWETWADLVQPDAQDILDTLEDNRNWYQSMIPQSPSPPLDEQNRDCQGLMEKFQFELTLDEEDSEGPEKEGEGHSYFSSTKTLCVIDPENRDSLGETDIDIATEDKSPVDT
# Sequence of Cytochrome P450 1A2 (Homo sapiens) (P05177 whole entry, looked up): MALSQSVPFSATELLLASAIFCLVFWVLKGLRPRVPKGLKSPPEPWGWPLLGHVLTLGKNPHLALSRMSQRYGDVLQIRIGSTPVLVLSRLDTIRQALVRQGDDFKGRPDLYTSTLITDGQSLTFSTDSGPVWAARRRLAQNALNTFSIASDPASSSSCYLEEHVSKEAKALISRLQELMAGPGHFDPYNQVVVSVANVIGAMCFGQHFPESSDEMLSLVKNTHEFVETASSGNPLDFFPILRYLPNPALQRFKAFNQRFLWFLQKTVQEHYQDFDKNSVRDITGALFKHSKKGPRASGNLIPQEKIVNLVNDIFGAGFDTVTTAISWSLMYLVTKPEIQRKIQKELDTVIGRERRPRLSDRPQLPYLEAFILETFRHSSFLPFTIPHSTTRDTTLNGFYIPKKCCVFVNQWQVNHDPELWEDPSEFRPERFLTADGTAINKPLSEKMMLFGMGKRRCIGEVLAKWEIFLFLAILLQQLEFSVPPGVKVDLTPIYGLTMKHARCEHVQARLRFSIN
# Sequence of Glucocorticoid receptor (Homo sapiens) (P04150 whole entry, looked up): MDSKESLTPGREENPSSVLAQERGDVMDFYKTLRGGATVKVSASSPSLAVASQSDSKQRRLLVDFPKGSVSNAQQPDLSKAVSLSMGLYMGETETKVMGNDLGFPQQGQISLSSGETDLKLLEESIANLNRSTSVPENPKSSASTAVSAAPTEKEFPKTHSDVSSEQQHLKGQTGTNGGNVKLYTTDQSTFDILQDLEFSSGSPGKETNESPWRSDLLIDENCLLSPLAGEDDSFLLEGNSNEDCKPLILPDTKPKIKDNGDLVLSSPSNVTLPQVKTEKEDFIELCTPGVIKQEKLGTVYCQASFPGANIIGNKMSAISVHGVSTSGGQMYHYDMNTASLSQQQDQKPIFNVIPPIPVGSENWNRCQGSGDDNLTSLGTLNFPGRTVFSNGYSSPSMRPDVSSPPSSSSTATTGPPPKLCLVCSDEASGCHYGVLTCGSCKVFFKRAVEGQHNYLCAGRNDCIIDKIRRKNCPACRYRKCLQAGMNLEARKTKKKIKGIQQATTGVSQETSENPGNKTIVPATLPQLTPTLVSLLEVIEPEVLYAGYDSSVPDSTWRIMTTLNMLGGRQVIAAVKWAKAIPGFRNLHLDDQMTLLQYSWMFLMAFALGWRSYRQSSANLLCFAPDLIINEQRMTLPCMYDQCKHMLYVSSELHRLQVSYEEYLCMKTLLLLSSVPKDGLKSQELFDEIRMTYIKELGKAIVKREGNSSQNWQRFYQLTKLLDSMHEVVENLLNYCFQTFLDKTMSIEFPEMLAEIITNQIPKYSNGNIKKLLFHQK
smiles,measurement,setting,value
O=C(O)Cc1cnc[nH]1,"activity change, negative = inhibition",[1],10.5%
same,Potency,[2],inactive
same,"activity change, negative = inhibition",[3],-2.43%
same,"activity, negative = inhibition",[4],-3.06%
same,Potency,[5],> 46 µM
same,outcome,[6],inactive
same,Potency,[7],inactive
CC(=O)NCCc1c[nH]c2ccccc12,"activity change, negative = inhibition",[1],3.76%
same,Potency,[2],15.8 µM (active)
same,"activity change, negative = inhibition",[3],5.76%
same,Potency,[5],> 46 µM
same,outcome,[6],inactive
same,Potency,[7],inactive
CCCN1CCO[C@@H]2c3cc(O)ccc3OC[C@H]21,"activity change, negative = inhibition",[1],-14.2% and 2.45%
same,"activity change, negative = inhibition",[3],8.87% and 8.95%
same,"activity, negative = inhibition",[4],12% and -17.6%
same,Potency,[5],> 46 µM
same,outcome,[6],inactive
same,Potency,[7],inactive
O=C(O)C(Cl)Cl,Potency,[8],> 92 µM
same,Potency,[9],> 92 µM
same,Potency,[10],> 92 µM
same,Potency,[11],> 92 µM
same,Potency,[12],> 92 µM
same,outcome,[6],inactive
same,"activity change, negative = cytotoxicity",[13],2.37%
same,Potency,[14],inactive
same,Potency,[15],inactive
same,Potency,[16],inactive
same,Potency,[17],inactive
same,outcome,[18],inactive
same,outcome,[19],inactive
same,outcome,[20],inactive
c1cc2ccc3cccc4ccc(c1)c2c34,Potency,[8],> 92 µM
same,Potency,[9],> 92 µM
same,Potency,[10],> 92 µM
same,Potency,[11],> 92 µM
same,Potency,[12],> 92 µM
same,"activity change, negative = cytotoxicity",[13],2.91%
same,Potency,[14],inactive
same,Potency,[15],inactive
same,Potency,[16],inactive
same,Potency,[17],inactive
same,outcome,[18],inactive
same,outcome,[19],inactive
same,outcome,[20],inactive
Nc1ccc(Cl)cc1N,Potency,[8],> 92 µM
same,Potency,[9],4.05 µM (active)
same,Potency,[10],> 92 µM
same,Potency,[11],> 92 µM
same,outcome,[6],inactive
same,Potency,[14],0.631 µM (active)
same,Potency,[15],inactive
same,Potency,[17],inactive
same,outcome,[20],inactive
Nc1ccc(Sc2ccc(N)cc2)cc1,Potency,[8],> 92 µM
same,Potency,[9],> 92 µM
same,Potency,[10],> 92 µM
same,Potency,[11],> 92 µM
same,Potency,[12],> 92 µM
same,outcome,[6],inactive
same,"activity change, negative = cytotoxicity",[13],-14%
same,Potency,[14],inactive
same,Potency,[16],inactive
same,Potency,[17],inactive
same,outcome,[18],inactive
same,outcome,[19],inactive
same,outcome,[20],inactive
